# Test results as given in PubChem BioAssay (NCI).
# Compounds without any hit were thinned out: in the full panel of roughly 83,000, 20% have a hit.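 Percent growth is the endpoint: 0 to 100 indicates growth inhibition (40 means 60% inhibition), 0 means no net growth, and negative values indicate cell death.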 A number with no mark means an inactive call. Active and inactive are the calls of the source. How the source made its calls: active means growth percent below 10; inactive means the rest.
# Test system: HL-60(TB) leukemia
# Assay: NCI-60 one-dose screen, 48 h (100 = growth as untreated, 0 = no growth, -100 = all killed)
# Settings: 10 µM unless noted
row,Structure (SMILES),growth
1,COC(=O)/C=C/c1cccc2c1C(=O)NC(C)(c1cc3ccccc3oc1=O)N2 (configuration not stated),40%
2,COc1ccc(-c2cc(-c3cc(C(=O)c4ccc(Br)cc4)n4ccc(C)cc34)nc(N)c2C#N)cc1,96.6%
3,O=C(NN1C(=O)/C(=C/C=C/c2ccc([N+](=O)[O-])o2)SC1=S)c1ccc(Cl)cc1,-7.52% (active)
4,N#Cc1c(-c2cccc(O)c2O)cc(-c2ccc3ccccc3c2)[nH]c1=O,56.6%
5,CC(=O)OC[C@@]1(C)C2CC[C@]3(C)C(CC=C4C5CC(C)(C)CC[C@]5(C(=O)Nc5ccccc5)CC[C@]43C)[C@@]2(C)C[C@@H](OC(C)=O)[C@@H]1OC(C)=O (some centres not stated),22.6%
6,Oc1cncc(-c2ccc3ncnc(N4CCc5cc(F)c(Cl)cc54)c3c2)c1,84.7%
7,COc1ccccc1C(=O)NN1C(=O)/C(=C/C2=Cc3ccccc3OC2)SC1=S,97.2%
8,C=C1CCC2C3(C)COC(c4ccccc4)OC3CCC2(C)C1CC(Sc1ccccc1)C1=CCOC1=O (configuration not stated),-33% (active)
9,O=c1c2ccccc2nc(-c2ccccc2)n1/N=C/c1ccc2ccccc2c1,35.7%
10,COc1cc(-c2nc3ccc(C)cc3[nH]2)ccc1OCc1nnc(-c2ccc(Br)cc2)o1,-34.8% (active)
11,Cc1sc(C(NC(=O)OCCn2c([N+](=O)[O-])cnc2C)C(F)(F)Cl)nc1-c1ccc(OC(F)(F)F)cc1 (configuration not stated),-6.23% (active)
12,N#Cc1ccc(-c2nn(-c3ccc(C(=O)O)cc3)cc2CNc2cccc(Br)c2)cc1,47%
